# Experimental data reported in PubChem BioAssay (Tox21).
# Where “and” joins values, the source holds several entries; their conditions need not be identical. Identical values can stand only once. Results filed as inconclusive are left out. Where a call stands in place of a potency, no number is given. Some structures have more than one record in an assay (separate samples or runs), and their calls can disagree. Calls of active or inactive are those of the source. Unless noted, calls follow the shape of the dose curve; as a rule, active = well fitted curve in the direction sought with a large enough effect in the repeat runs; inconclusive = weak or mixed curves; inactive = no such curve, though single readings can be large; an effect the other way counts as inactive or inconclusive.
# Tests used:
# [1] = qHTS assay to identify small molecule agonists of the hypoxia (HIF-1) signaling pathway - cell viability counter screen (AID 1224844; calls by dose curve; also: nearly all actives have a fitted effect of over 50% in size)
# In short: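 Cytotoxicity was measured in parallel with the HRE-driven beta-lactamase readout: after 17 hrs of compound exposure at 37C, HRE-bla ME-180 cells received CellTiter-Glo and luminescence was recorded 30 min later.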
# [2] = qHTS assay to identify small molecule agonists of H2AX (AID 1224845; active = well fitted activation curve with a large enough effect in the signal ratio in the repeat runs, not every such curve was filed as active; the % refers to the signal ratio)
# In short: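 Phospho-H2AX Ser139 measured by HTRF (ex 320 nm; em 665 and 620 nm) after 24 hr antibody incubation. Compounds, 15 concentrations, 0.76% DMSO, were applied to CHO-K1 cells for 3hr at 37C before lysis.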
# [3] = qHTS assay to identify small molecule agonists of the hypoxia (HIF-1) signaling pathway (AID 1224846; active = well fitted activation curve with a large enough effect in the signal ratio in the repeat runs, not every such curve was filed as active; the % refers to the signal ratio)
# In short: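 Compounds from the Tox21 10K library, dissolved in DMSO, are tested for induction of a hypoxia response element–controlled beta-lactamase reporter in ME-180 cells. Exposure lasts 17 hrs at 37C after a 5 hr settling period, followed by CCF4-AM FRET substrate.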
# [4] = qHTS assay to identify small molecule agonists of H2AX - cell viability counter screen (AID 1224847; calls by dose curve;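 also: wild-type CHO-K1 cells; top concentration of the series differs between compounds; nearly all actives have a fitted effect of over 30% in size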)
# In short: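 Counter-screen for viability: CellTiter-Glo ATP luminescence read after 3 h compound treatment (15-point titration, 0.76% DMSO final) of CHO-K1 cells at 37C, with 30 min room-temperature reagent incubation.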
# [5] = qHTS RealTime-Glo MT Cell Viability Assay in HepG2 cells - 24 hour (AID 1224867); also: nearly all actives have a fitted effect of over 50% in size
# In short: (§1)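 HepG2 suspension premixed with RealTime-Glo reagents is plated at 600 cells per well and left 5 h at 37 C/5% CO2. Compounds in DMSO then go in, and bioluminescence reflecting viable cell number is recorded over 40 h.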
# [6] = qHTS RealTime-Glo MT Cell Viability Assay in HEK293 cells - 32 hour (AID 1224868); also: nearly all actives have a fitted effect of over 50% in size; also: potency is read from the fitted curve at half-maximal effect
# In short: (§2)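 Reads taken at 0, 8, 16, 24, 32 and 40 h from the same wells. HEK293 cells (600/well) carried RealTime-Glo reagents from seeding, with compound added after a 5 h settle at 37 C.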
# [7] = A CellTox Green Cytotoxicity Assay to monitor cytotoxicity in HEK293 cells - 0 hour (AID 1224869); also: nearly all actives have a fitted effect of over 50% in size
# In short: (§3)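 Cells (HEK293, 600/well) and dye reagent are dispensed together. After 5 h at 37 C, 23 nL compound is pinned in. Plates stay at 37 C for 40 h with fluorescence read at 0h, 8h, 16h, 24h, 32h and 40h.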
# [8] = qHTS RealTime-Glo MT Cell Viability Assay in HepG2 cells - 40 hour (AID 1224870); also: nearly all actives have a fitted effect of over 50% in size
# In short: (§4)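 Real-time viability: cells seeded at 600 per well together with NanoLuc and cell-permeant prosubstrate, compounds added after 5 h incubation. Luminescence tracked at 0, 8, 16, 24, 32 and 40 h of exposure.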
# [9] = A CellTox Green Cytotoxicity Assay to monitor cytotoxicity in HEK293 cells - 40 hour (AID 1224871); also: nearly all actives have a fitted effect of over 45% in size
# In short: as §3
# [10] = qHTS RealTime-Glo MT Cell Viability Assay in HEK293 cells - 16 hour (AID 1224872); also: nearly all actives have a fitted effect of over 50% in size; also: potency is read from the fitted curve at half-maximal effect
# In short: as §2
# [11] = qHTS RealTime-Glo MT Cell Viability Assay in HepG2 cells - 8 hour (AID 1224873); also: nearly all actives have a fitted effect of over 55% in size
# In short: as §4
# [12] = qHTS RealTime-Glo MT Cell Viability Assay in HEK293 cells - 40 hour (AID 1224874); details: RealTime-Glo luminescence; max response: stronger effect = lower value; also: nearly all actives have a fitted effect of over 50% in size
# In short: (§5)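 Real-time viability in HEK293: signal arises when living cells convert a prosubstrate for NanoLuc in the medium, so luminescence tracks viable cell number. Compound (23 nL, DMSO) added 5 h post-seeding; kinetic reads at 0–40 h, 37 C.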
# [13] = A CellTox Green Cytotoxicity Assay to monitor cytotoxicity in HEK293 cells - 24 hour (AID 1224875); also: nearly all actives have a fitted effect of over 45% in size
# In short: as §3
# [14] = A CellTox Green Cytotoxicity Assay to monitor cytotoxicity in HepG2 cells - 16 hour (AID 1224876); also: nearly all actives have a fitted effect of over 45% in size
# In short: (§6)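 Cells and non-lytic dye reagent are dispensed together (600 HepG2 cells/well) and incubated 5 h before DMSO compound transfer. Kinetic fluorescence is then recorded in the same wells during 40 h at 37 C.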
# [15] = qHTS RealTime-Glo MT Cell Viability Assay in HepG2 cells - 32 hour (AID 1224877); also: nearly all actives have a fitted effect of over 55% in size
# In short: as §1
# [16] = A CellTox Green Cytotoxicity Assay to monitor cytotoxicity in HepG2 cells - 24 hour (AID 1224878); also: nearly all actives have a fitted effect of over 45% in size
# In short: as §6
# [17] = A CellTox Green Cytotoxicity Assay to monitor cytotoxicity in HepG2 cells - 40 hour (AID 1224879); also: nearly all actives have a fitted effect of over 40% in size
# In short: as §6
# [18] = qHTS RealTime-Glo MT Cell Viability Assay in HEK293 cells - 0 hour (AID 1224880)
# In short: as §5
# [19] = qHTS assay to identify small molecule antagonists of the estrogen related receptor (ERR) signaling pathway from Tox21 library (AID 1224848); also: nearly all actives have a fitted effect of over 50% in size
# In short: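 Luciferase luminescence (ONE-Glo, 30 min room temperature) was the read-out. Cells of the NTP-supplied ERR line, 2,000 per well, were given 6 h at 37 C before compound addition in DMSO and 18 h exposure at 37 C.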
# [20] = qHTS assay to identify small molecule agonists of the estrogen related receptor (ERR) signaling pathway from Tox21 library (AID 1224849; calls by dose curve; also: nearly all actives have a fitted effect of over 15% in size); details: ERR reporter cell line, ONE-Glo luciferase, 18 h
# In short: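 Cells carrying the ERR reporter were plated and allowed to settle for 6 h, exposed to library compounds for 18 h at 37 C, then lysed with ONE-Glo and luminescence measured.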
smiles,measurement,setting,value
CC(C)c1ccc(C(C)C)cc1,Potency,[1],inactive
same,Potency,[2],inactive
same,outcome,[3],inactive
same,Potency,[4],inactive
same,Potency,[5],inactive
same,Potency,[6],inactive
same,Potency,[7],inactive
same,Potency,[8],inactive
same,Potency,[9],inactive
same,Potency,[10],inactive
same,Potency,[11],inactive
same,max response,[12],6.04% (inactive) and 0.0055% (inactive)
same,Potency,[13],inactive
same,Potency,[14],inactive
same,Potency,[15],inactive
same,Potency,[16],inactive
same,Potency,[17],inactive
same,Potency,[18],inactive
CC(C)(CO)CO,Potency,[1],inactive
same,Potency,[2],inactive
same,outcome,[3],inactive
same,Potency,[4],inactive
same,Potency,[19],inactive
same,"activity change, positive = activation",[20]; at 92.4 µM (top of the series),2.96% (inactive) and 5.63% (inactive)
same,Potency,[5],inactive
same,Potency,[6],inactive
same,Potency,[7],inactive
same,Potency,[9],inactive
same,Potency,[10],inactive
same,Potency,[11],inactive
same,max response,[12],3.9% (inactive) and 0.954% (inactive)
same,Potency,[13],inactive
same,Potency,[14],inactive
same,Potency,[15],inactive
same,Potency,[16],inactive
same,Potency,[17],inactive
same,Potency,[18],inactive
COc1cc(NC(=O)CC(C)=O)c(OC)cc1Cl,Potency,[1],inactive
same,Potency,[2],inactive
same,outcome,[3],inactive
same,Potency,[4],inactive
same,Potency,[19],inactive
same,"activity change, positive = activation",[20]; at 92.4 µM (top of the series),-16.1% (inactive) and -21.5% (inactive)
same,Potency,[6],inactive and 11 µM (active)
same,Potency,[7],inactive
same,Potency,[9],inactive
same,Potency,[10],inactive and 21.9 µM (active)
same,Potency,[11],inactive
same,Potency,[13],inactive
same,Potency,[14],inactive
same,Potency,[15],inactive
same,Potency,[16],inactive
same,Potency,[17],inactive
same,Potency,[18],inactive
C[Si](C)(C)N[Si](C)(C)C,Potency,[1],inactive
same,Potency,[2],inactive
same,outcome,[3],inactive
same,Potency,[4],inactive
same,Potency,[5],inactive
same,Potency,[6],inactive
same,Potency,[7],inactive
same,Potency,[8],inactive
same,Potency,[10],inactive
same,Potency,[11],inactive
same,max response,[12],2.88% (inactive) and 0.469% (inactive)
same,Potency,[13],inactive
same,Potency,[14],inactive
same,Potency,[15],inactive
same,Potency,[16],inactive
same,Potency,[17],inactive
same,Potency,[18],inactive
C[n+]1ccn(CCO)c1,Potency,[1],inactive
same,Potency,[2],inactive
same,outcome,[3],inactive
same,Potency,[4],inactive
same,Potency,[19],inactive
same,"activity change, positive = activation",[20]; at 92.4 µM (top of the series),4.16% (inactive) and -3.23% (inactive)
same,Potency,[5],inactive
same,Potency,[6],inactive
same,Potency,[7],inactive
same,Potency,[8],inactive
same,Potency,[9],inactive
same,Potency,[10],inactive
same,Potency,[11],inactive
same,max response,[12],6.1% (inactive) and 16.8% (inactive)
same,Potency,[13],inactive
same,Potency,[14],inactive
same,Potency,[15],inactive
same,Potency,[16],inactive
same,Potency,[17],inactive
same,Potency,[18],inactive
CC(=O)Nc1ccc(CC(=O)O)cc1,Potency,[1],inactive
same,Potency,[2],inactive
same,outcome,[3],inactive
same,Potency,[4],inactive
same,Potency,[19],inactive
same,"activity change, positive = activation",[20]; at 42.5 µM (top of the series),-1.58% (inactive)
same,"activity change, positive = activation",[20]; at 92.4 µM (top of the series),9.59% (inactive)
same,Potency,[5],inactive
same,Potency,[6],inactive
same,Potency,[7],inactive
same,Potency,[8],inactive
same,Potency,[10],inactive
same,Potency,[11],inactive
same,max response,[12],-18.8% (inactive) and 1.34% (inactive)
same,Potency,[13],inactive
same,Potency,[15],inactive
same,Potency,[16],inactive
same,Potency,[17],inactive
same,Potency,[18],inactive
Cc1cc(CC(=O)O)n(C)c1C(=O)c1ccc(Cl)cc1,Potency,[1],inactive
same,Potency,[2],inactive
same,outcome,[3],inactive
same,Potency,[4],inactive
same,Potency,[5],inactive
same,Potency,[6],inactive
same,Potency,[7],inactive
same,Potency,[8],inactive
same,Potency,[9],inactive
same,Potency,[10],inactive
same,Potency,[11],inactive
same,max response,[12],-0.154% (inactive) and 2.14% (inactive)
same,Potency,[13],inactive
same,Potency,[14],inactive
same,Potency,[15],inactive
same,Potency,[16],inactive
same,Potency,[17],inactive
same,Potency,[18],inactive
O=Cc1ccc(CO)o1,Potency,[1],inactive
same,Potency,[2],inactive
same,outcome,[3],inactive
same,Potency,[4],inactive
same,Potency,[19],inactive
same,"activity change, positive = activation",[20]; at 92.4 µM (top of the series),0.746% (inactive) and -3.97% (inactive)
same,Potency,[5],inactive
same,Potency,[6],inactive
same,Potency,[7],inactive
same,Potency,[9],inactive
same,Potency,[10],inactive
same,Potency,[11],inactive
same,Potency,[13],inactive
same,Potency,[15],inactive
same,Potency,[16],inactive
same,Potency,[17],inactive
same,Potency,[18],inactive
O=C1O[C@H]([C@H](O)CO)C(O)=C1O,Potency,[1],inactive
same,Potency,[2],inactive
same,outcome,[3],inactive
same,Potency,[4],inactive
same,Potency,[5],inactive
same,Potency,[6],inactive
same,Potency,[7],inactive
same,Potency,[8],inactive
same,Potency,[9],inactive
same,Potency,[10],inactive
same,Potency,[11],inactive
same,max response,[12],0.913% (inactive) and 0.152% (inactive)
same,Potency,[13],inactive
same,Potency,[15],inactive
same,Potency,[16],inactive
same,Potency,[17],inactive
same,Potency,[18],inactive
Nc1cccc(C(F)(F)F)c1,Potency,[1],inactive
same,Potency,[2],inactive
same,outcome,[3],inactive
same,Potency,[4],inactive
same,Potency,[19],inactive
same,"activity change, positive = activation",[20]; at 92.4 µM (top of the series),2.57% (inactive) and 2.05% (inactive)
same,Potency,[6],inactive
same,Potency,[7],inactive
same,Potency,[8],inactive
same,Potency,[9],inactive
same,Potency,[10],inactive
same,Potency,[11],inactive
same,max response,[12],3.13% (inactive) and 0.276% (inactive)
same,Potency,[13],inactive
same,Potency,[14],inactive
same,Potency,[15],inactive
same,Potency,[16],inactive
same,Potency,[17],inactive
same,Potency,[18],inactive
O=C1OC(=O)c2c(Cl)c(Cl)c(Cl)c(Cl)c21,Potency,[1],inactive
same,Potency,[2],inactive
same,outcome,[3],inactive
same,Potency,[4],inactive
same,Potency,[19],inactive
same,"activity change, positive = activation",[20]; at 92.4 µM (top of the series),-24.8% (inactive)
same,Potency,[5],inactive
same,Potency,[6],inactive
same,Potency,[7],inactive
same,Potency,[8],inactive
same,Potency,[9],inactive
same,Potency,[10],inactive
same,Potency,[11],inactive
same,max response,[12],1.44% (inactive)
same,Potency,[13],inactive
same,Potency,[15],inactive
same,Potency,[16],inactive
same,Potency,[17],inactive
same,Potency,[18],inactive
O=C1C(N(CO)C(=O)NCO)N(CO)C(=O)N1CO (stereo not given),Potency,[1],inactive
same,Potency,[2],inactive
same,outcome,[3],inactive
same,Potency,[4],inactive
same,Potency,[5],inactive
same,Potency,[6],inactive
same,Potency,[7],inactive
same,Potency,[8],inactive
same,Potency,[10],inactive
same,Potency,[11],inactive
same,max response,[12],0.683% (inactive) and 1.21% (inactive)
same,Potency,[13],inactive
same,Potency,[14],inactive
same,Potency,[15],inactive
same,Potency,[16],inactive
same,Potency,[17],inactive
same,Potency,[18],inactive
Cc1cc(C)c(O)c(C)c1,Potency,[1],inactive
same,Potency,[2],inactive
same,outcome,[3],inactive
same,Potency,[4],inactive
same,Potency,[19],inactive
same,"activity change, positive = activation",[20]; at 92.4 µM (top of the series),10.5% (inactive) and 2.09% (inactive)
same,Potency,[6],inactive
same,Potency,[7],inactive
same,Potency,[8],inactive
same,Potency,[10],inactive
same,Potency,[11],inactive
same,max response,[12],3.39% (inactive) and -0.795% (inactive)
same,Potency,[13],inactive
same,Potency,[14],inactive
same,Potency,[15],inactive
same,Potency,[16],inactive
same,Potency,[17],inactive
same,Potency,[18],inactive
